Compound activity: PubChem BioAssay, National Center for Advancing Translational Sciences (NCATS)
The list is not random: actives were taken first. Their share in the collection is about 5.4%.
Lassa entry inh: inhibitors of Lassa virus binding or cell entry. Lassa virus pseudotype entry inhibition, cell reporter. Potency, µM (titrated, usually from 37.9 µM), inactives show top-dose activity change, negative = inhibition, hits mostly inhibitors. 300,000 compounds, 1.2% hits. AID 540256; calls by dose curve; tested in HEK293 cells; note: nearly all actives have a fitted effect of over 50% in size
Vaccinia mCherry: inhibitors of vaccinia virus infection (mCherry reporter signal) | Potency, µM (top dose mostly 36.5 µM), for the others: top-dose activity change, negative = inhibition, actives largely listed as inhibitors | 310,000 compounds, 0.63% hits | AID 720579 | Vaccinia virus mCherry reporter infection, fluorescence; calls by dose curve; tested in A549 cells; note: nearly all actives have a fitted effect of over 35% in size
Marburg entry inh: inhibitors of Marburg virus binding or cell entry; 300,000 compounds, 1.8% hits; Marburg virus pseudotyped entry inhibition, cell reporter; Potency, µM (series often up to 37.8 µM), for inactives: at the top dose activity change, negative = inhibition, hits mostly inhibitors; AID 540276; calls by dose curve; tested in HEK293 cells
VACV Venus inh: inhibitors of vaccinia virus (Venus reporter); Potency, µM (highest dose often 36.5 µM), without a hit: top-dose activity change, negative = inhibition, usual class: inhibitors; AID 720580; Vaccinia virus Venus reporter expression, fluorescence; 330,000 compounds, 0.46% hits; calls by dose curve; tested in A549 cells; note: nearly all actives have a fitted effect of over 30% in size
FMDV antiviral: blocks foot and mouth disease virus. FMDV antiviral cell-based qHTS. Potency, µM (top dose mostly 57.9 µM), inactives show top-dose activity change, negative = inhibition, most hits filed as inhibitors. 410,000 compounds, 1.2% hits. AID 1159524; calls by dose curve; tested in HEK293T cells; note: read-out not given here; nearly all actives have a fitted effect of over 45% in size
Sm TGR block: blocks Schistosoma mansoni thioredoxin glutathione reductase; Q962Y6; purified TGR, DTNB reduction, TNB absorbance 405 nm; Potency, µM (top dose mostly 114 µM), for inactives: top-dose activity change, negative = inhibition, most hits filed as inhibitors; 360,000 compounds, 3% hits; AID 485364; active = well fitted inhibition curve with a large enough effect; inconclusive = small, poorly fitted or top-dose-only effect; inactive = no such curve, though single readings can be large or run the other way; note: nearly all actives have a fitted effect of over 60% in size
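Kinetic colorimetric format: TGR-catalysed, NADPH-driven DTNB reduction monitored via TNB absorbance. Enzyme dispensed at 20 nM; compound exposure 15 min at room temperature before reaction start.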
* = called active by the depositor; [ ] = another dose, or the depositor's remark. % is set by controls: 0 for no effect and ±100 for the full control effect; potency is the fitted concentration of half-maximal effect.

Results for CCOc1ccc(N2C(=O)CC(Sc3nnnn3-c3ccccc3)C2=O)cc1 (configuration not stated) ?
Lassa entry inh: -5%; Vaccinia mCherry: -2%; Marburg entry inh: inconclusive; VACV Venus inh: 6%; FMDV antiviral: inconclusive; Sm TGR block: 10µM*

Results for O=C(Nc1ccc(Cn2cccn2)cc1)c1ccc(COc2ccc(Br)cc2)cc1 ?
Lassa entry inh: -13%; Vaccinia mCherry: -19%; Marburg entry inh: 3%; VACV Venus inh: -7%; FMDV antiviral: -19%; Sm TGR block: -9%

Results for Cc1ccc(NC(=O)c2ccccc2)cc1C ?
Vaccinia mCherry: inactive; VACV Venus inh: -8%; FMDV antiviral: 30%; Sm TGR block: 2%

What do the screens show for `CC(=O)Nc1ccc(NC(=O)CC(C)n2ccc(C)n2)cc1` (configuration not stated)?
Lassa entry inh: 2%[46.1 µM]; Vaccinia mCherry: -9%; VACV Venus inh: -10%; FMDV antiviral: -13%; Sm TGR block: 4%

What do the screens show for `CNC(=O)CCc1nc(-c2ccc(C(C)(C)C)cc2)no1`?
Lassa entry inh: inconclusive; Vaccinia mCherry: -3%; Marburg entry inh: 0.89µM*; VACV Venus inh: -26%; FMDV antiviral: 6%; Sm TGR block: -2%

Results for COc1ccc(C(=S)NCS(=O)(=O)c2ccc(C)cc2)cc1 ?
Lassa entry inh: -2%; Vaccinia mCherry: -17%; Marburg entry inh: inconclusive; VACV Venus inh: -16%; FMDV antiviral: 0%; Sm TGR block: 2.5µM*

Results for CN1CCN(CC(=O)c2ccccc2F)CC1 ?
Lassa entry inh: inconclusive; Vaccinia mCherry: -4%; Marburg entry inh: -1%; VACV Venus inh: 8%; FMDV antiviral: 4%; Sm TGR block: 11µM*

How did O=C(O)C12C3CCC(O3)C1(C(=O)O)C1CCC2O1 (configuration not stated) do in these assays?
Lassa entry inh: 8%[46.1 µM]; Vaccinia mCherry: -16%; Marburg entry inh: 2%; VACV Venus inh: -15%; FMDV antiviral: -5%

How did CCOC(=O)c1ccc(NC(=O)Nc2ncc(Cl)cc2Cl)cc1 do in these assays?
Sm TGR block: 40µM*

Results for COCc1ccc(O)c2ncccc12 ?
Lassa entry inh: inconclusive; Marburg entry inh: inconclusive; VACV Venus inh: inconclusive; FMDV antiviral: -29%; Sm TGR block: -33%

How did CCOc1ccc(N2C(=O)CC(N3CCN(c4ccccc4OC)CC3)C2=O)cc1 (configuration not stated) do in these assays?
FMDV antiviral: -4%; Sm TGR block: 40µM*

What do the screens show for `CCNC(=O)CCC(N)C(=O)O` (configuration not stated)?
Vaccinia mCherry: -4%; VACV Venus inh: -4%; FMDV antiviral: -4%

How did COc1ccc(O)c(CN2CCC3(CCC(CNC(=O)C4CCCO4)O3)CC2)c1 (configuration not stated) do in these assays?
Vaccinia mCherry: -3%; VACV Venus inh: 14%; FMDV antiviral: -8%

How did Cc1ccc(/C=C/C(=O)NCc2cccs2)o1 do in these assays?
Lassa entry inh: inconclusive; Vaccinia mCherry: inactive; Marburg entry inh: -13%; VACV Venus inh: -9%; FMDV antiviral: 55%; Sm TGR block: 2.8µM*

What do the screens show for `CN(C)CC[C@@H](c1ccccc1)c1ccccn1`?
Marburg entry inh: -8%
